PubChem BioAssay (Tox21)
Records with an inconclusive call do not appear. Calls of active or inactive are those of the source. Unless noted, calls follow the shape of the dose curve; as a rule, active = well fitted curve in the direction sought with a large enough effect in the repeat runs; inconclusive = weak or mixed curves; inactive = no such curve, though single readings can be large; an effect the other way counts as inactive or inconclusive.

Key:
[1] = qHTS assay to identify small molecule antagonists of the thyroid receptor (TR) signaling pathway - cell viability counter screen (AID 743064); also: nearly all actives have a fitted effect of over 50% in size
Procedure, shortened: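 Same-well viability check: GH3.TRE-Luc cells stimulated with 1 nM T3 alongside test compound for 23.5 h, followed by CellTiter-Fluor fluorescence.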

[2] = qHTS assay to identify small molecule antagonists of the estrogen receptor alpha (ER-alpha) signaling pathway - cell viability counter screen (AID 743074; calls by dose curve;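 also: HEK293 cells carrying ER-alpha-UAS-bla reporter stimulated with 17beta-estradiol; nearly all actives have a fitted effect of over 45% in size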)
[3] = qHTS assay to identify small molecule antagonists of the estrogen receptor alpha (ER-alpha) signaling pathway using the BG1 cell line - cell viability counter screen (AID 743081);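 also: compound given together with 17beta-estradiol as the ER stimulus; series mostly up to about 70 µM; nearly all actives have a fitted effect of over 45% in size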
Aromatase (Homo sapiens) = Aromatase (Homo sapiens) (UniProt P11511); experiment: qHTS assay to identify aromatase inhibitors (AID 743083); also: series mostly up to about 70 µM; nearly all actives have a fitted effect of over 55% in size
[4] = qHTS assay to identify aromatase inhibitors - cell viability counter screen (AID 743084);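 also: cells stimulated with testosterone during compound exposure; nearly all actives have a fitted effect of over 55% in size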
[5] = biological target: Aryl hydrocarbon receptor (Homo sapiens) (UniProt P35869); experiment: qHTS assay to identify small molecule that activate the aryl hydrocarbon receptor (AhR) signaling pathway (AID 743085);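 also: HG2L7.5c1 human HepG2 liver cells with stably integrated DRE-driven firefly reporter; series mostly up to about 70 µM; nearly all actives have a fitted effect of over 15% in size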
Procedure, shortened: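 Reporter assay in engineered HepG2 line HG2L7.5c1, whose plasmid carries twenty dioxin responsive elements upstream of firefly luciferase. Treatment lasted 24 h at 37C; ONE-Glo luminescence gauged induction.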

[6] = qHTS assay to identify small molecule that activate the aryl hydrocarbon receptor (AhR) signaling pathway - cell viability counter screen (AID 743086);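 also: HepG2 liver cells carrying the AhR DRE luciferase reporter; series mostly up to about 70 µM; nearly all actives have a fitted effect of over 45% in size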
Procedure, shortened: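 HepG2-AhR-luc (HG2L7.5c1) cells, 4000/well, treated 24 h at 37 C with compound; viability measured as CellTiter-Fluor fluorescence after 30 min in the same wells as the luciferase read.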

[7] = biological target: Peroxisome proliferator-activated receptor gamma (Homo sapiens) (UniProt P37231); experiment: qHTS assay to identify small molecule agonists of the peroxisome proliferator-activated receptor gamma (PPARg) signaling pathway (AID 743094; active = well fitted activation curve with a large enough effect in the signal ratio in the repeat runs, not every such curve was filed as active; the % refers to the signal ratio; also: potency is read from the fitted curve at half-maximal effect)
Procedure, shortened: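 Following 5 h plating at 37C, PPARg-bla HEK293H cells receive compound or DMSO for 17 h; fluorescence intensity is recorded after LiveBLAzer B/G loading for 1 h at room temperature.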

[8] = biological target: Peroxisome proliferator-activated receptor gamma (Homo sapiens) (UniProt P37231); experiment: qHTS assay to identify small molecule antagonists of the peroxisome proliferator-activated receptor gamma (PPARg) signaling pathway (AID 743191; calls by dose curve; also: series mostly up to about 63 µM; nearly all actives have a fitted effect of over 30% in size)
Procedure, shortened: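 GeneBLAzer PPARg UAS-bla HEK293H cells, 5 h post-plating, exposed to compounds 17 h at 37C. LiveBLAzer B/G FRET substrate added for 1 h at room temperature; beta-lactamase reporter read by fluorescence intensity.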

[9] = qHTS assay to identify small molecule antagonists of the peroxisome proliferator-activated receptor gamma (PPARg) signaling pathway - cell viability counter screen (AID 743194); also: nearly all actives have a fitted effect of over 55% in size
Procedure, shortened: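 Cytotoxicity counter screen in PPARg-bla HEK293H cells, same wells as reporter assay. Compounds plus 50 nM rosiglitazone (final) for 17 h at 37 C, then viability read by CellTiter-Glo luminescence.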

[10] = qHTS assay for small molecule agonists of the antioxidant response element (ARE) signaling pathway - cell viability counter screen (AID 743203; calls by dose curve; also: nearly all actives have a fitted effect of over 55% in size)
Procedure, shortened: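 Compounds in DMSO were pinned onto ARE-bla HepG2 cells plated 5 hrs earlier at 2,000 cells/well. Sixteen hours later at 37C/5% CO2, CellTiter-Glo was added and luminescence measured after 30 min at room temperature.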

[11] = qHTS assay for small molecule activators of the heat shock response signaling pathway - cell viability counter screen (AID 743209); also: nearly all actives have a fitted effect of over 50% in size
Procedure, shortened: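 Counter screen for cytotoxicity in HeLa HSE-bla reporter cells. Treatment was 5 h at 37 C; viability was detected by luminescent ATP assay (CellTiter-Glo) in the same wells as the beta-lactamase read.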

[12] = qHTS assay for small molecule activators of the heat shock response signaling pathway (AID 743210; active = well fitted activation curve with a large enough effect in the signal ratio in the repeat runs, with a control signal flat, not every such curve was filed as active; the % refers to the signal ratio; also: series mostly up to about 63 µM)
Procedure, shortened: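 HSE-bla HeLa cells (beta-lactamase reporter under heat shock response elements), plated overnight, then exposed to compounds 5 h at 37 C; LiveBLAzer B/G FRET substrate added, 2.5 h at room temperature, fluorescence intensity read.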

[13] = qHTS assay to identify small molecule antagonists of the thyroid receptor (TR) signaling pathway (AID 743065)
Procedure, shortened: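 GH3.TRE-Luc rat pituitary cells (two TREs driving luciferase) were dosed with compound, then stimulated with 1 nM T3 (final) for 23.5 h at 37 C. ONE-Glo luminescence was the read-out, with CellTiter-Fluor fluorescence as the cytotoxicity counter-screen.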

[14] = tested on: thyroid hormone receptor (rat, GH3 cells); experiment: qHTS assay to identify small molecule agonists of the thyroid receptor (TR) signaling pathway (AID 743066; calls by dose curve)
[15] = biological target: Estrogen receptor (Homo sapiens) (UniProt P03372); experiment: qHTS assay to identify small molecule antagonists of the estrogen receptor alpha (ER-alpha) signaling pathway (AID 743069; active = well fitted curve in the direction sought with a large enough effect in the signal ratio in the repeat runs, not every such curve was filed as active; the % refers to the signal ratio)
Procedure, shortened: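 HEK293 ER-alpha-UAS-bla GripTite cells, held overnight in 2% charcoal-stripped FBS, 5,000 cells/well, preincubated 4 h, then compound plus 17beta-estradiol for 18 h at 37C. Beta-lactamase read by LiveBLAzer B/G FRET substrate, 2 h at room temperature.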

[16] = biological target: Estrogen receptor (Homo sapiens) (UniProt P03372); experiment: qHTS assay to identify small molecule agonists of the estrogen receptor alpha (ER-alpha) signaling pathway (AID 743075; calls by dose curve)
[17] = biological target: Estrogen receptor (Homo sapiens) (UniProt P03372); experiment: qHTS assay to identify small molecule agonists of the estrogen receptor alpha (ER-alpha) signaling pathway using the BG1 cell line (AID 743079); also: nearly all actives have a fitted effect of over 20% in size
[18] = qHTS assay to identify small molecule antagonists of the estrogen receptor alpha (ER-alpha) signaling pathway using the BG1 cell line (AID 743080; calls by dose curve;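 also: BG1 cells stimulated with 17beta-estradiol alongside compound; series mostly up to about 70 µM; nearly all actives have a fitted effect of over 25% in size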)
Procedure, shortened: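 BG1-Luc-4E2 cells (endogenous full-length ER-alpha, 4xERE luciferase) hormone-starved 5 days in charcoal-stripped FBS, plated 4,000/well for 24 h, then compound plus 17beta-estradiol for 21.5 h at 37 C; ONE-Glo luminescence read.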

[19] = qHTS assay for small molecule agonists of the antioxidant response element (ARE) signaling pathway (AID 743202; active = well fitted activation curve with a large enough effect in the signal ratio in the repeat runs, not every such curve was filed as active; the % refers to the signal ratio)
Procedure, shortened: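 ARE-bla HepG2 cells (beta-lactamase reporter under the antioxidant response element), plated 5 hours, then exposed to compounds 16 hours at 37 C. LiveBLAzer B/G FRET substrate added for 2 hours at room temperature; fluorescence intensity read.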
% is scaled to controls: 0 for no effect and ±100 for the full control effect.

Sequence of Aromatase (Homo sapiens) (P11511 whole entry, looked up): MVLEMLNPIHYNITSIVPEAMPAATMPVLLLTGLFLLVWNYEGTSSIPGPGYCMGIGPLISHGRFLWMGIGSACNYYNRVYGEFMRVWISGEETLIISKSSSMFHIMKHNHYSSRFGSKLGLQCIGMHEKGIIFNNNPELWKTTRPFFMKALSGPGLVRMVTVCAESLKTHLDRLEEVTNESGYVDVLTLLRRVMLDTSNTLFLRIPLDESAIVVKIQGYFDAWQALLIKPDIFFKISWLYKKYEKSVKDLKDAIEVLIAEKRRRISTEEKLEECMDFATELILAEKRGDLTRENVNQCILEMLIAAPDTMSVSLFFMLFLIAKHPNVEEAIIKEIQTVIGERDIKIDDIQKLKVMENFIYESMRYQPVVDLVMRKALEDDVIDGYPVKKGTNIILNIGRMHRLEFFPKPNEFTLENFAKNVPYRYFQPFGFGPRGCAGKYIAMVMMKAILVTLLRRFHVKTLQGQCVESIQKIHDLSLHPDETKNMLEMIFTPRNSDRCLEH
Sequence of Aryl hydrocarbon receptor (Homo sapiens) (P35869 whole entry, looked up): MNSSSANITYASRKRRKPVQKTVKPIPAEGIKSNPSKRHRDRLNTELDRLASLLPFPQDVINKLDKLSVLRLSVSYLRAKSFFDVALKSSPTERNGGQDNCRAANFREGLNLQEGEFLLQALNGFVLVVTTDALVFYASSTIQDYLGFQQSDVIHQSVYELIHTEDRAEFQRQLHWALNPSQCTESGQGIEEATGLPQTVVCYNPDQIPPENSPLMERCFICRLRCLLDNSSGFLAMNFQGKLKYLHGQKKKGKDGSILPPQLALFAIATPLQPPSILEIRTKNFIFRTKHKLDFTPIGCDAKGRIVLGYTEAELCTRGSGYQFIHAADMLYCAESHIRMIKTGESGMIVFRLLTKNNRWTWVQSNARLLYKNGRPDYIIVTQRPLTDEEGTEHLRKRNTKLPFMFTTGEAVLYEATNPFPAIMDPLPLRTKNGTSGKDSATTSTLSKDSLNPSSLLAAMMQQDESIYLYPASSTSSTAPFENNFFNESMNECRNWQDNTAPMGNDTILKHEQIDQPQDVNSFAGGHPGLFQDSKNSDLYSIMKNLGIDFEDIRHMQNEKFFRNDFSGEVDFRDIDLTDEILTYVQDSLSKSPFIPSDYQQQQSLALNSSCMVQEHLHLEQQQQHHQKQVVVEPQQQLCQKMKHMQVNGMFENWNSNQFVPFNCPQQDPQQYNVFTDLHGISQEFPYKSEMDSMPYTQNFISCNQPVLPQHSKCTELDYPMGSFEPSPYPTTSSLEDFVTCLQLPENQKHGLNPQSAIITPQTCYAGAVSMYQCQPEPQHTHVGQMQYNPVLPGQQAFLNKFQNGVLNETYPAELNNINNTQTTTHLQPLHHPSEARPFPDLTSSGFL
Sequence of Peroxisome proliferator-activated receptor gamma (Homo sapiens) (P37231 whole entry, looked up): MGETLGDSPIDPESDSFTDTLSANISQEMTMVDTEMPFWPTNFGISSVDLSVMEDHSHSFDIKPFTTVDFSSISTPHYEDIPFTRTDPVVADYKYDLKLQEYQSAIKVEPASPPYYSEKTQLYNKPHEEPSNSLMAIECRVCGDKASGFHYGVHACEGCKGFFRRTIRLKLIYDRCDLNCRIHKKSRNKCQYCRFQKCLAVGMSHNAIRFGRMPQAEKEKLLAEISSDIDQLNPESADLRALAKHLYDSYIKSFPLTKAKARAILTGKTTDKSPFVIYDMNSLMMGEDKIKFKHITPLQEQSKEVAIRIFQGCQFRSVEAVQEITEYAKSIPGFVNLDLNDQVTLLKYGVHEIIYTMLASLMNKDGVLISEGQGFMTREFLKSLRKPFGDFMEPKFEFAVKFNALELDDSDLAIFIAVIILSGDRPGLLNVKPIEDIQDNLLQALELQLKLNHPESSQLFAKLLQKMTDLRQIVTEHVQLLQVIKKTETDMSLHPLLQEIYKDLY
Sequence of Estrogen receptor (Homo sapiens) (P03372 whole entry, looked up): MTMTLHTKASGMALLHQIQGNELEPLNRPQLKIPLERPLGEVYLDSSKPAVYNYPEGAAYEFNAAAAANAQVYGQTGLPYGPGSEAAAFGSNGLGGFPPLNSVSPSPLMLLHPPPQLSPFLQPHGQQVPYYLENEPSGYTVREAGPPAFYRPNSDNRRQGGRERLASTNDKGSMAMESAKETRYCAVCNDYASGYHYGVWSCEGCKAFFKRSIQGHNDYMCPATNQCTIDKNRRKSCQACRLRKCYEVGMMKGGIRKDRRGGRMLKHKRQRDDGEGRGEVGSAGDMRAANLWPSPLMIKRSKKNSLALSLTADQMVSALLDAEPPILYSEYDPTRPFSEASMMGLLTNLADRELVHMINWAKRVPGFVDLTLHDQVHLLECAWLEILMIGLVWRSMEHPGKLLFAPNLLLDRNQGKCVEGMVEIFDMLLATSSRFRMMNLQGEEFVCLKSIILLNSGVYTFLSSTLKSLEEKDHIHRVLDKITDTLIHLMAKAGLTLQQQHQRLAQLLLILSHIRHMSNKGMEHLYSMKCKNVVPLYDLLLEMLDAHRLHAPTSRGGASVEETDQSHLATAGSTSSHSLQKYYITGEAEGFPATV

O=Cc1cc2ccccc2o1
inactive: Potency [1] | outcome [2] | Potency [3] | outcome (Aromatase (Homo sapiens)) | Potency [4] | Potency [5] | Potency [6] | Potency [7] | outcome [8] | outcome [9] | outcome [10] | Potency [11] | outcome [12]

C#CCN[C@@H]1CCc2ccccc21
inactive: Potency [13] | outcome [14] | outcome [15] | outcome [2] | Potency [16] | Potency [17] | outcome [18] | Potency [3] | outcome (Aromatase (Homo sapiens)) | Potency [4] | Potency [5] | Potency [6] | Potency [7] | outcome [8] | outcome [9] | Potency [19] | outcome [10] | outcome [12]

CCCCCCC1(C)CCC(=O)O1 (configuration not stated)
inactive: Potency [1] | Potency [13] | outcome [14] | Potency [16] | Potency [17] | outcome [18] | Potency [3] | outcome (Aromatase (Homo sapiens)) | Potency [4] | Potency [5] | Potency [6] | Potency [7] | outcome [8] | outcome [9] | Potency [19] | outcome [10] | Potency [11] | outcome [12]

Cc1ccnc(N)c1
inactive: Potency [1] | Potency [13] | outcome [14] | outcome [2] | Potency [3] | outcome (Aromatase (Homo sapiens)) | Potency [4] | Potency [6] | outcome [8] | outcome [9] | outcome [10] | Potency [11] | outcome [12]

CN(C)CCN(C)CCO
inactive: Potency [1] | outcome [2] | Potency [16] | Potency [17] | outcome [18] | Potency [3] | outcome (Aromatase (Homo sapiens)) | Potency [4] | Potency [5] | Potency [6] | Potency [7] | outcome [8] | outcome [9] | outcome [10] | outcome [12]

Cn1c(=O)c2c(ncn2CCO)n(C)c1=O
inactive: Potency [1] | Potency [13] | outcome [14] | outcome [2] | Potency [3] | outcome (Aromatase (Homo sapiens)) | Potency [4] | Potency [6] | outcome [9] | outcome [10] | Potency [11] | outcome [12]

CCNC(=O)NCc1cccc(Cl)c1
inactive: Potency [13] | outcome [14] | outcome [15] | outcome [2] | Potency [16] | Potency [17] | outcome [18] | Potency [3] | outcome (Aromatase (Homo sapiens)) | Potency [4] | Potency [5] | Potency [6] | Potency [7] | outcome [8] | outcome [9] | Potency [19] | outcome [10] | Potency [11] | outcome [12]

CCn1cc(C(=O)O)c(=O)c2cnc(N3CCCC3)nc21
inactive: Potency [1] | Potency [13] | outcome [14] | outcome [2] | Potency [3] | Potency [6] | activity change, negative = cytotoxicity [9] -3.06% [at 13.2 µM] | viability change, negative = cytotoxic [10] 0.125% [at 8.36 µM] | activity change, negative = cytotoxicity [11] 1.32% [at 13.2 µM] | activation [12] -0.943% [at 13.2 µM]

N#Cc1cscn1
active: Potency [7] 54.9 µM
inactive: Potency [1] | Potency [13] | outcome [14] | Potency [3] | outcome (Aromatase (Homo sapiens)) | Potency [4] | Potency [6] | outcome [8] | outcome [9] | Potency [19] | outcome [10] | Potency [11] | outcome [12]
